Several values for one entry are separate records, joined by “and”; a condition that tells them apart may be missing. Equal values may be shown once. This is part of a sample that, as a whole, favours compounds with a hit. Of some 79,000 tested, about 15% had one in any assay. Values without a mark were called inactive. Activity calls are given as the source filed them. Cut-off read from the data, not from the text of the source: active = growth inhibition above about 70%; inactive = the rest.

The source of these data is PubChem BioAssay (NCI).

A short description of experiment [1]: NCI Yeast Anticancer Drug Screen. Data for the rad50 strain (AID 155).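 Note: 0% = growth of vehicle-only cultures of the same strain.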 Conditions: S. cerevisiae rad50 strain growth inhibition, active compounds read high; at 50.0 µM unless noted. In short, it runs like this:
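A DNA repair-deficient yeast mutant serves as the test organism; compound-induced growth inhibition is calculated against vehicle-treated cells.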

The nature of experiment [2]: NCI Yeast Anticancer Drug Screen. Data for the mec2-1 strain (AID 157). The conditions noted are these: S. cerevisiae mec2-1 strain, active compounds read high; at 50.0 µM unless noted. In short, it runs like this:
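Compounds were applied to mec2-1 yeast cells. Their growth was then compared with that of vehicle-treated cultures to give growth inhibition.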

Experiment [3] in a line: NCI Yeast Anticancer Drug Screen. Data for the sgs1 mgt1 strain (AID 161).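 Note: 0% = growth of cultures given vehicle only.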 The conditions noted are these: S. cerevisiae sgs1 mgt1 strain, active compounds read high; at 50.0 µM unless noted. Put shortly:
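Yeast cells carrying a defined DNA-repair defect were exposed to test compounds. Growth inhibition was measured relative to vehicle-treated controls.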

Experiment [4] can be described thus: NCI Yeast Anticancer Drug Screen. Data for the cln2 rad14 strain (AID 165).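 Note: 0% = growth equal to vehicle treated cultures.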 Conditions: S. cerevisiae cln2 rad14 strain, active compounds read high; at 50.0 µM unless noted. In short, it runs like this:
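Strain: cln2 rad14 yeast, altered in cell cycle control and DNA damage repair. Read-out: growth inhibition vs vehicle.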

A short description of experiment [5]: NCI Yeast Anticancer Drug Screen. Data for the bub3 strain (AID 167). Conditions: S. cerevisiae bub3 mutant strain, active compounds read high; at 50.0 µM unless noted. In short, it runs like this: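 Inhibition values come from growth of compound-treated mutant yeast normalised to vehicle-treated controls.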
A short description of experiment [6]: NCI Yeast Anticancer Drug Screen. Data for the mlh1 rad18 strain (AID 175). Conditions: S. cerevisiae mlh1 rad18 strain growth inhibition, active compounds read high; at 50.0 µM unless noted. In short, it runs like this: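 A repair-deficient yeast strain is exposed to test compound, and growth is scored relative to vehicle-treated controls.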

Consider `CCCCCCC/C=C/C1CC(=O)OC1=O` (centres undefined), for which the growth inhibition in experiment [1] is 18.4%; in experiment [2], 11.2%; in experiment [3], 9.55%; in experiment [4] it was 7.05%; in experiment [5], 4.05%; in experiment [6], 29.6%.

`O=C(O)CN(CCCN(CC(=O)O)CC(=O)O)CC(=O)O`: the growth inhibition in experiment [1] is -5%; in experiment [2], 0.85%; in experiment [3], -2.5%; in experiment [4] it was -14%; in experiment [5], -7.4%; in experiment [6], -30.2%.

Turning to `CCOc1ccc(/C=C/C(=O)c2sc(NNC(C)=O)nc2C)cc1`, the growth inhibition in experiment [1] is 20.1%; in experiment [2] it was 25.1%; in experiment [3], -11.6%; in experiment [4], 12.7%; in experiment [5], 25.9%; in experiment [6] it was 22.4%.

Take `CCOC(=O)c1nc2ccccc2c(=O)[nH]1`: the growth inhibition is -1.85% in experiment [1]; -5% in experiment [2]; 1.5% in experiment [3]; -32.9% in experiment [4]; -8.6% in experiment [5]; -2.5% in experiment [6].

Turning to `COc1ccc(Cl)cc1NC(=O)Oc1ccc(NC(C)=O)cc1`, the growth inhibition was 3.2% in experiment [1]; -0.6% in experiment [2]; -1.15% in experiment [3]; -1.3% in experiment [4]; 11% in experiment [5]; 4.25% in experiment [6].

Take `COc1ccc2nc(C(=O)c3ccccc3)c(C)cc2c1`: the growth inhibition in experiment [1] was 8.4%; in experiment [2] it was -28.5%; in experiment [3], -10.7%; in experiment [4], 1.8%; in experiment [5], -10.9%; in experiment [6], -13.2%.

Regarding `CCOCCC(=O)OCCCl`, the growth inhibition is 29.2% in experiment [1]; 9.4% in experiment [2]; 13.3% in experiment [3]; 10.1% in experiment [4]; 15.7% in experiment [5]; 22.9% in experiment [6].

Consider `O=C1OC(c2ccccc2)=N/C1=C\c1ccccc1`, for which the growth inhibition in experiment [1] is -24% and 23.1%; in experiment [2] it was -12.6% and 10.6%; in experiment [3] it was -15.5% and 20.9%; in experiment [4], -5.7% and -23.2%; in experiment [5], 3.9% and -15.2%; in experiment [6], -8.7% and 26.8%.

On to `NC(=O)CCCO`, for which the growth inhibition in experiment [1] was 6.1%; in experiment [2], -2.65%; in experiment [3], -3.25%; in experiment [4], 6.6%; in experiment [5] it was 3.25%; in experiment [6], 2.4%.

For `COc1ccc(C2=NC(CO)[C@H](c3ccccc3)O2)cc1OC` (some centres undefined), the growth inhibition was 2.35% in experiment [1]; -13.2% in experiment [2]; 8.05% in experiment [3]; 17.4% in experiment [4]; -3.75% in experiment [5]; -7.15% in experiment [6].

For the compound `O=c1oc(-c2ccccc2)nc2c1sc1nc(-c3ccccc3)oc(=O)c12`, the growth inhibition in experiment [1] is 47.9%; in experiment [2], 30.7%; in experiment [3] it was 43.3%; in experiment [4] it was 79.8% (active); in experiment [5] it was 24.6%; in experiment [6], 49.4%.

On to `Cn1c2ccc3cc2c(=S)c2cc(ccc21)OCCOCCOCCOCCOCCO3`, for which the growth inhibition in experiment [1] is 32.1%; in experiment [2] it was -16%; in experiment [3] it was 0.65%; in experiment [4], -17%; in experiment [5], -13.3%; in experiment [6], 9.85%.

On to `O=C(O)CCNc1ccc(Cl)cc1[N+](=O)[O-]`, for which the growth inhibition is 25.8% in experiment [1]; 26.8% in experiment [2]; 30.4% in experiment [3]; 16.1% in experiment [4]; 34.9% in experiment [5]; 25.8% in experiment [6].

As for `CCn1nc(C)c2c1C(=O)NC(C)C(=O)N2` (centres undefined), the growth inhibition in experiment [1] is -22.6%; in experiment [2], -33%; in experiment [3], -13.5%; in experiment [4], 16.4%; in experiment [5], -22.9%; in experiment [6] it was -22.4%.

As for `CNC(=S)NCOCCOC(C)=O`, the growth inhibition in experiment [1] is 6.75%; in experiment [2], 22.1%; in experiment [3] it was 15.2%; in experiment [4] it was -26.9%; in experiment [5], 0.75%; in experiment [6], 3.45%.

Consider `O=C(Cc1ccccc1)NCc1ccco1`, for which the growth inhibition was -3.25% in experiment [1]; 8.55% in experiment [2]; -11.6% in experiment [3]; -10.9% in experiment [4]; -7.45% in experiment [5]; 7.3% in experiment [6].

With `N#C/C(=C\c1cccc2ccccc12)c1ccc(Cl)cc1`, the growth inhibition was -11.8% in experiment [1]; -12.9% in experiment [2]; -6.65% in experiment [3]; -13.7% in experiment [4]; -2.6% in experiment [5]; -1.85% in experiment [6].

For `O=C1c2ccccc2C(=O)c2c3c(cc(NCCNCCO)c21)N(CCO)CCN3`, the growth inhibition in experiment [1] is 29.4%; in experiment [2] it was 18.4%; in experiment [3], 33.8%; in experiment [4] it was 10.3%; in experiment [5] it was 34.8%; in experiment [6] it was 29.1%.

In the case of `CC(=O)c1ccc(O)c(/C=C2\CCOC2=O)c1`, the growth inhibition is 8.2% in experiment [1]; 8.4% in experiment [2]; -9% in experiment [3]; -3.45% in experiment [4]; 9.55% in experiment [5]; 7.7% in experiment [6].
